CFTR F508del cor: F508del CFTR correction, initial screen, CFBE line, single point; CFBE cells, YFP halide quenching; stimulated with forskolin plus potentiator P3; % fluorescence drop versus neutral controls; activity (quench increase), % at 7.58 µM; 350,000 compounds, 0.36% hits; AID 720511, 2013;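 active means mean added fluorescence quench of at least 8% versus neutral control, with both replicates also reaching 8%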;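 further: cells transiently co-express mutant CFTR-F508del with the halide-sensitive YFP; corrector assay measuring rescue of mutant channel to the surface after 24 h compound exposure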
C2C12 statin: suppressors of statin myotoxicity in C2C12 myotubes, primary screen, cell-based, single point, plate reader; rescue of ATP level, % at 7.49 µM; AID 602340, 2012; C2C12 myotubes + simvastatin, ATP luminescence, 48 h; scaled: DMSO 0, geranylgeraniol control 100; 330,000 compounds, 0.78% hits;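 active means mean ATP rescue above about 67%, or every replicate alone reaching that limit, limit read from the data, passing the limit was not always enough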;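 further: myotubes were challenged with 10 µM simvastatin during compound exposure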
ARNT-TACC3 inh: disruptors of ARNT/TACC3 protein interaction, primary screen, biochemical, AlphaScreen, single concentration; inhibition, % at 9.99 µM; 390,000 compounds, 0.66% hits; AlphaScreen His-ARNT PAS-B/GST-TACC3 binding, luminescence; TACC3 fragment carries E629A point mutation;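 active means mean inhibition of replicates at least 50% and at least half of replicates each reaching 50%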;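 further: 0% = complete ARNT plus TACC3 wells and 100% = ARNT alone without TACC3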
PglD DTNB: C. jejuni PglD acetyltransferase inhibitors, primary screen, biochemical, DTNB colorimetric, single point; UDP-N-acetylbacillosamine N-acetyltransferase PglD (Campylobacter jejuni); purified PglD enzyme, DTNB colorimetric CoA detection; inhibition, % at 12.5 µM; 360,000 compounds, 0.098% hits; in the data active means inhibition above about 16%, passing the limit was not always enough
AlphaScreen ctr: AlphaScreen signal interference compounds, dose response, artefact control for ARNT-TACC3 interaction inhibitor project, biochemical, luminescence, cherry-pick. shares compounds with ARNT-TACC3 inh. His-ARNT PASB-GST AlphaScreen artifact counter-screen. AC50, µM (top dose mostly 68 µM), for the others: at the top dose activity change, negative = signal decrease. 1,200 compounds, 50% hits;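 active means every separate test run was called active for a drop in luminescence, with AC50 within twice the top valid dose, actives reach about 71 µM in these data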
Starred values were filed as active, the others as inactive; . = no result given; [ ] = dose if it differs, or a comment. In the library only some 1.4% were active in any assay of this set; here they are far more common.

SMILES | CFTR F508del cor | C2C12 statin | ARNT-TACC3 inh | PglD DTNB | AlphaScreen ctr
CCOCC(=O)Nc1ccccc1C(=O)OCC | . | 60 | 20 | -7 | .
Cc1ccc(NC(=O)Nc2ccc(C(=O)N3CCOCC3)cc2)cc1 | . | 28 | 5 | -6 | .
C[C@H](CO)N1C[C@H](C)[C@H](CN(C)S(=O)(=O)c2ccc(F)cc2)Oc2c(NC(=O)CCCCCC(=O)Nc3ccccc3N)cccc2C1=O | -2 | . | . | . | .
O=C(Oc1c(CN2CCOCC2)cc(Cl)c2cccnc12)c1ccccc1 | . | 5 | 52* | . | -36%
C[C@H]1CN([C@@H](C)CO)C(=O)c2cc(NC(=O)C3CCCCC3)ccc2O[C@@H]1CN(C)Cc1ccc(C(=O)O)cc1 | 0 | -11 | 1 | 1 | .
O=C(C[C@H]1CC[C@H](NC(=O)c2cnccn2)[C@@H](CO)O1)NCc1ccccc1F | 4 | 3 | -8 | -3 | .
CC(C)(C)CCNc1nc(-c2ccccn2)nnc1-c1ccccc1 | . | . | . | . | 2.2µM*
O=C(Cc1ccccn1)N1CC2(C1)[C@H](c1ccccc1)[C@@H](CO)N2C(=O)c1ccncc1 | 0 | . | . | . | .
O=C1c2cccnc2C(=O)N1CO | . | -4 | 11 | . | .
CCOc1ccccc1Nc1ncnc2ccc(Br)cc12 | 4 | . | . | . | .
O=C(CSc1nnc2ccccn12)NNC(=O)c1ccc(Cl)cc1 | 1 | 25 | -5 | 1 | .
CC(C)c1ccc(O)c(NC(=O)c2ncn[nH]2)c1 | . | 4 | 31* | -1 | -7%
Cc1ccc(S(=O)(=O)N(C)C[C@@H]2OCCCC[C@H](C)Oc3ccc(NS(=O)(=O)c4cccs4)cc3C(=O)N([C@@H](C)CO)C[C@H]2C)cc1 | -2 | . | 13 | 4 | .
COc1ccc(Cn2nnnc2C(c2cc3cc(C)ccc3[nH]c2=O)N2CCOCC2)cc1 (configuration not stated) | . | -13 | 0 | 4 | .
COc1ccc2c3c([nH]c2c1)[C@@H](CO)N(Cc1ccccc1F)CC31CCN(CC2CC2)CC1 | -6 | . | . | . | .
COc1ccccc1C(=O)NNC(=O)Cc1ccccc1 | 4 | -2 | -3 | -1 | .
CO[C@@H]1CC[C@H]2CCOc3ccc(C#N)cc3C(=O)N(C)C[C@@H](C)C(=O)N(C)C[C@@H]1O2 | . | 1 | -10 | 1 | .
O=C(C[C@@H]1CC[C@H]2NC[C@H](O)COC[C@@H]2O1)Nc1ccccc1 | -2 | -3 | 12 | 3 | .
OCC1CCN(Cc2ccc(O)c3ncccc23)CC1 | . | . | . | . | 0.41µM*
c1ccc(-c2cnnc(-c3ccccn3)n2)cc1 | -1 | -19 | 57* | 0 | 26µM*
Cc1cc(C)n2nc(-c3cccc(Br)c3)cc2n1 | -4 | -17 | 51* | -14 | 8%
COC(=O)c1ccc(NC(=O)CSc2ccc(-c3ccccn3)nn2)cc1 | 2 | 4 | 60* | -1 | -37%
O=C(C1CCOCC1)N1[C@@H](CO)[C@@H](c2ccccc2)C12CN(Cc1cccnc1)C2 | 0 | . | . | . | .
Cc1ccc(NC(=O)COC(=O)c2ccc3c(c2)OCCO3)cc1S(=O)(=O)N1CCOCC1 | -3 | . | -3 | . | .
Cc1cccc(Nc2nc(-c3c(C)nc4ccccn34)cs2)c1 | . | -160 | -14 | 7 | .
SMILES | CFTR F508del cor | C2C12 statin | ARNT-TACC3 inh | PglD DTNB | AlphaScreen ctr
S=C(NCCN1CCOCC1)N/N=C/c1cccs1 | -3 | 3 | 4 | . | .
C[C@@H](C(=O)Nc1nc(-c2ccccn2)cs1)N1C(=O)C2CCCCC2C1=O (some centres not stated) | . | -6 | 63* | -5 | 21µM*
O=S1(=O)N=C(N(CCO)/N=C/C=C/c2ccccc2)c2ccccc21 | . | . | 55* | -1 | 39µM*
O=C(N[C@@H]1CC[C@H](CCn2cc(-c3ccccn3)nn2)O[C@H]1CO)c1cccnc1 | -4 | 0 | 84* | -2 | 44µM*
CCC(=O)N1C[C@@H]2[C@H](c3ccccc31)[C@@H](CO)N2Cc1ccccc1F | -2 | 2 | -5 | -2 | .
Cc1cccc(C)c1Nc1c(-c2ccccn2)nc2ccccn12 | 4 | -23 | 65* | 0 | 18µM*
c1ccc(-c2nnc(-c3ccccn3)nc2NCc2ccccn2)cc1 | . | . | . | . | 0.7µM*
CC(=O)C[C@@H](O)CC(=O)[C@H]1OC(=O)CCCCCc2ccccc21 | 3 | 8 | -4 | 4 | .

Bioassay records: PubChem BioAssay, Broad Institute
